Measurements reported in the supplement of paper PMC11732987, “Enantioselective OTUD7B fragment discovery through chemoproteomics screening and high-throughput optimisation” (Communications Chemistry, 2025).
A number with no mark means an inactive call.

What was measured:
Assay in all cases: log2 ratio of Biotin-Ahx-Ub-VS probe labelling (fragment/DMSO); higher = less target engagement (more negative = stronger competition), active = hit call of the paper (q ≤ 0.05, log2 ratio ≤ -1)
Details in all cases: compound concentration: 200 uM; treatment time: 3 h
OTUD6B = target: T1, OTUD6B (UniProt Q8N6M0)
T1 sequence (whole entry): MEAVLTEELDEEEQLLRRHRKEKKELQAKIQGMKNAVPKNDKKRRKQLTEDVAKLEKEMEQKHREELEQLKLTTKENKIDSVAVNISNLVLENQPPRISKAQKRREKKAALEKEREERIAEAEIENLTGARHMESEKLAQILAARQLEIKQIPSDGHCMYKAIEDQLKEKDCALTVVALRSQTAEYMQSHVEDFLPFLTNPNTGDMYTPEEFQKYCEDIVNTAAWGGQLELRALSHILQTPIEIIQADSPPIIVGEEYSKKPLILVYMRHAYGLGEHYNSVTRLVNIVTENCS
Outline: (§1)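 Fragment (200 µM) or vehicle was incubated for 3 h with triplicate HEK293T lysate samples of 495 µg, which were then treated with Biotin-Ahx-Ub-VS at 0.5 µM final for 1 h. Labelled DUBs were enriched on NeutrAvidin, digested with LysC and trypsin, and analysed by diaPASEF LC-MS/MS. Values are average log2 fragment/vehicle ratios from an unpaired t-test on global-median-normalised Spectronaut label-free quantities, using proteins with ≥2 unique peptides.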

OTUD7B = target: T2, OTUD7B (UniProt Q6GQQ9)
T2 sequence (whole entry): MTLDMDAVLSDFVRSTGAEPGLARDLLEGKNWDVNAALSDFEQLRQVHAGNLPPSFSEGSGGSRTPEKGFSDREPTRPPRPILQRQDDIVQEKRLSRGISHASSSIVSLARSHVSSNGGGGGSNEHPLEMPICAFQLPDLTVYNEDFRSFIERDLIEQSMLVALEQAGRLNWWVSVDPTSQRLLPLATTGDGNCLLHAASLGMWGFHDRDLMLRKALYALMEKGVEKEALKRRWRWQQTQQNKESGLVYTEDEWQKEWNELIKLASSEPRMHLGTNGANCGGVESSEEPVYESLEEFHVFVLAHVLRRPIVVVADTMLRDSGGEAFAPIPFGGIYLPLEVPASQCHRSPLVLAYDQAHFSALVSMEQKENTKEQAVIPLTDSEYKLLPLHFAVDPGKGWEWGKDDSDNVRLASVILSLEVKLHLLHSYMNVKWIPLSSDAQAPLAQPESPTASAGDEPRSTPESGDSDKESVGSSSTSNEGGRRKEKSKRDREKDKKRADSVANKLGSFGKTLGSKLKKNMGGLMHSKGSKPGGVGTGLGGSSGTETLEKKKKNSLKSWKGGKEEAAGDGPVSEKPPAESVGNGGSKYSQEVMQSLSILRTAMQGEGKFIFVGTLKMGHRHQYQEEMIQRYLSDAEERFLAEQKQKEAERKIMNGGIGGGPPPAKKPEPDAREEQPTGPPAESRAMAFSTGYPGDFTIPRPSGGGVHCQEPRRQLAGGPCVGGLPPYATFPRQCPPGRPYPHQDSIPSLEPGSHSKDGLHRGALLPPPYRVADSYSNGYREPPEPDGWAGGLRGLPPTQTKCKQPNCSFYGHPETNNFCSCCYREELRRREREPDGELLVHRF
Outline: as §1

PRPF8 = PRPF8 (UniProt Q6P2Q9)
Outline: as §1

PSMD7 = target: T3, PSMD7 (UniProt P51665)
T3 sequence (whole entry): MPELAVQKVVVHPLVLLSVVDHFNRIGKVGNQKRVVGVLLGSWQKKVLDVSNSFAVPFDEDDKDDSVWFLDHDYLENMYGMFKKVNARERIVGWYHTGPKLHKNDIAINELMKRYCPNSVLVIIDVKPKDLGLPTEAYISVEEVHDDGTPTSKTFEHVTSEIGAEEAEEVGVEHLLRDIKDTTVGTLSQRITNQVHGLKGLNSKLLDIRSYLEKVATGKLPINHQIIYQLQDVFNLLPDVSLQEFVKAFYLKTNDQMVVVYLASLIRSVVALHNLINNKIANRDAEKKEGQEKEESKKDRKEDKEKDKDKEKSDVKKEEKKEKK
Outline: as §1

UCHL1 = UCHL1 (UniProt P09936)
Sequence of UCHL1 (P09936 whole entry, looked up): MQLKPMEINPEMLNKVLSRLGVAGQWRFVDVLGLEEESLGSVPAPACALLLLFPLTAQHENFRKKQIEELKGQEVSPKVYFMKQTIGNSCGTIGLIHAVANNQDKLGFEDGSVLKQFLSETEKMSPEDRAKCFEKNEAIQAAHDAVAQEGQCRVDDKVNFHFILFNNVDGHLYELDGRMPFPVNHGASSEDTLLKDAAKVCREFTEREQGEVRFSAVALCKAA
Outline: as §1

UCHL3 = target: T4, UCHL3 (UniProt P15374)
T4 sequence (whole entry): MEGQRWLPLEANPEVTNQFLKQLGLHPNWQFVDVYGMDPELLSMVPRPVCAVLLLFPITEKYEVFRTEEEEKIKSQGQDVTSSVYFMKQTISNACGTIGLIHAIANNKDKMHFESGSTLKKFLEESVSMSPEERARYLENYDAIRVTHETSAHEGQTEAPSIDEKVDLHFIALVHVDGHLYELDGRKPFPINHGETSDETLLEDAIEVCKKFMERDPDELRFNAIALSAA
Outline: as §1

UCHL5 = target: T5, UCHL5 (UniProt Q9Y5K5)
T5 sequence (whole entry): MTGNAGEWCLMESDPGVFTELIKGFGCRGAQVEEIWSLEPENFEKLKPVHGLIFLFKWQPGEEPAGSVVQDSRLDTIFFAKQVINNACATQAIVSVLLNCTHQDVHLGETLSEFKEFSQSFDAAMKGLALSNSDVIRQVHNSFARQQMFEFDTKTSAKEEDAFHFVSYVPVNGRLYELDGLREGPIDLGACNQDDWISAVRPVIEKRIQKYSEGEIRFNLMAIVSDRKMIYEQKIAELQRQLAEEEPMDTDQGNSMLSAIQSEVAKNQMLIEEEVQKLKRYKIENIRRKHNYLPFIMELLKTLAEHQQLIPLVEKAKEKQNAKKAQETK
Outline: as §1

USP10 = USP10 (UniProt Q14694)
Sequence of USP10 (Q14694 whole entry): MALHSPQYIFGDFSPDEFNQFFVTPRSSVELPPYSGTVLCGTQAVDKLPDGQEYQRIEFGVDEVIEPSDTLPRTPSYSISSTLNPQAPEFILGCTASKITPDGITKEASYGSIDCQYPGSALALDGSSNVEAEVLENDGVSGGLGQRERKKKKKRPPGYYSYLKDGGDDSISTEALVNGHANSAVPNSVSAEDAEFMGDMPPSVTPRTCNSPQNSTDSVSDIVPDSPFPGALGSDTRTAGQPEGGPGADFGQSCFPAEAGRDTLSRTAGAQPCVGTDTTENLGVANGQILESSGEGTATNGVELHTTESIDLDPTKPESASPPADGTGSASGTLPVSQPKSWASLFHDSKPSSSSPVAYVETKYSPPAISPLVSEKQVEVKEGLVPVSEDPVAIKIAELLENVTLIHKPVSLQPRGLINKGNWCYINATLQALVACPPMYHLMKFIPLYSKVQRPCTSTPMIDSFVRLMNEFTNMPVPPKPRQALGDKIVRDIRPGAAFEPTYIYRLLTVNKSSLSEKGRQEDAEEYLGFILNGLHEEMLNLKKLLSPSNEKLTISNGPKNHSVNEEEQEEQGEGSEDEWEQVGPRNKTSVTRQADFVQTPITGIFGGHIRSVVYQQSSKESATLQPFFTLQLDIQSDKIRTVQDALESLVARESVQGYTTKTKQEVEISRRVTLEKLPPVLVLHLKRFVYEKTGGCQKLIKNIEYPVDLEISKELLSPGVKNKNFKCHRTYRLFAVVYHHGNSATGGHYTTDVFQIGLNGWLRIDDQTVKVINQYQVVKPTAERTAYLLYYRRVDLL
Outline: as §1

USP15 = target: T6, USP15 (UniProt Q9Y4E8)
T6 sequence (whole entry): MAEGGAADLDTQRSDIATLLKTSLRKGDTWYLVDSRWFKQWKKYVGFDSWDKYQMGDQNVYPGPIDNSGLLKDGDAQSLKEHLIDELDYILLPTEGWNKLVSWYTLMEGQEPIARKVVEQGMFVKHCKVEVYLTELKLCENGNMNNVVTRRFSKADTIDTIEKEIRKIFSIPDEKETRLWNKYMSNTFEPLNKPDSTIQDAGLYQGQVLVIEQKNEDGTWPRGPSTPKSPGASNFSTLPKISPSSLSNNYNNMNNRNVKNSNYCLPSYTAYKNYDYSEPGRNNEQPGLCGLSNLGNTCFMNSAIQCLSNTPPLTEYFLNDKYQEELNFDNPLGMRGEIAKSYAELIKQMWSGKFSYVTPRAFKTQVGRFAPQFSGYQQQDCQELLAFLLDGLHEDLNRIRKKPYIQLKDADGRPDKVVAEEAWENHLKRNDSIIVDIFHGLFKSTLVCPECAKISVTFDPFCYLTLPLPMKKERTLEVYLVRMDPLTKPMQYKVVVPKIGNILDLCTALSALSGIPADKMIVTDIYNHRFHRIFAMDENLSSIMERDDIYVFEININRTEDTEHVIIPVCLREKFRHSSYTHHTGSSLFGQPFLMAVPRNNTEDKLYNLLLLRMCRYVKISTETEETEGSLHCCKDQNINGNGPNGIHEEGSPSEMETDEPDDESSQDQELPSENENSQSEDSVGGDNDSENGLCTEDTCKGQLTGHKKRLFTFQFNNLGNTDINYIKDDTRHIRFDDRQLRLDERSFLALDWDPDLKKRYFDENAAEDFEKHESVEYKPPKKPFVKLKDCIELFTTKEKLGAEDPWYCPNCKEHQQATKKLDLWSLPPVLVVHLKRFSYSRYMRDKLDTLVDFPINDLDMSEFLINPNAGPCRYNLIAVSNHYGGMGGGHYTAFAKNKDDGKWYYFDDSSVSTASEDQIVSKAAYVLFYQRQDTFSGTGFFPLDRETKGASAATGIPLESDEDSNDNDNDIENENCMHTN
Outline: as §1

USP16 = USP16 (UniProt Q9Y5T5)
Sequence of USP16 (Q9Y5T5 whole entry, looked up): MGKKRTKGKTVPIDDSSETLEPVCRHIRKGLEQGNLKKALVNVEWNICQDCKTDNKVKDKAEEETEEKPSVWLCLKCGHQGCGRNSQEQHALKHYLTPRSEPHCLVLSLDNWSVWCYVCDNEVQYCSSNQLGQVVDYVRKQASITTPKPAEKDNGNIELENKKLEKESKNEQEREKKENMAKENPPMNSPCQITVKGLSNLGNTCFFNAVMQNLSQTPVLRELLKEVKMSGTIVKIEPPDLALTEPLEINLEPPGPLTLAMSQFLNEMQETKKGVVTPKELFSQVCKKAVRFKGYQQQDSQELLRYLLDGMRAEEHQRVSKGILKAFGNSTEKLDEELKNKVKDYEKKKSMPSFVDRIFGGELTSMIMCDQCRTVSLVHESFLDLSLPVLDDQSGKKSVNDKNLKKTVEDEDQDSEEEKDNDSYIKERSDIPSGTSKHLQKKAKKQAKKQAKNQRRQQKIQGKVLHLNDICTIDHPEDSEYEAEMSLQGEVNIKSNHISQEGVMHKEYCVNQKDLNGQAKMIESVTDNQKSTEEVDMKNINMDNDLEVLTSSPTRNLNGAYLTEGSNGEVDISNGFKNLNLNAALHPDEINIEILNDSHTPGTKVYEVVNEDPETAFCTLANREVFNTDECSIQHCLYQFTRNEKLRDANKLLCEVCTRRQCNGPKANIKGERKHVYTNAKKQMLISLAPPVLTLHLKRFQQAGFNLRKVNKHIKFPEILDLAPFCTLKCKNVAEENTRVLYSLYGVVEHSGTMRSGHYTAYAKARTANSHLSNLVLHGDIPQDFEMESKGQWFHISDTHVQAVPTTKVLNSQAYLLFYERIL
Outline: as §1

O=C(CCl)NC1CCS(=O)(=O)c2ccccc21 (stereo not given)
log2 ratio of Biotin-Ahx-Ub-VS probe labelling (OTUD6B): -0.258 | log2 ratio of Biotin-Ahx-Ub-VS probe labelling (OTUD7B): -1.79 (active) | log2 ratio of Biotin-Ahx-Ub-VS probe labelling (PRPF8): -0.00882 | log2 ratio of Biotin-Ahx-Ub-VS probe labelling (PSMD7): -0.335 | log2 ratio of Biotin-Ahx-Ub-VS probe labelling (UCHL1): -1.81 (active) | log2 ratio of Biotin-Ahx-Ub-VS probe labelling (UCHL3): 0.125 | log2 ratio of Biotin-Ahx-Ub-VS probe labelling (UCHL5): -0.554 | log2 ratio of Biotin-Ahx-Ub-VS probe labelling (USP10): 0.0657 | log2 ratio of Biotin-Ahx-Ub-VS probe labelling (USP15): -0.242 | log2 ratio of Biotin-Ahx-Ub-VS probe labelling (USP16): -0.0991
